Screens (PubChem)
Compounds with a hit are over-represented: about 2.6% of the library has one in this group of screens.
Cruzain inh Det = cruzain (T. cruzi) inhibition with detergent. purified cruzain, Z-FR-AMC fluorescence, 0.01% Triton. 0.43% of 200,000 active. Potency, µM, for inactives: max response, negative = inhibition, usual class: inhibitors;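 note: plate controls were neutral wells for no effect and buffer without enzyme for full effect; nearly all actives have a fitted effect of over 40% in size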
Target sequence (P25779 123-467 limits assumed): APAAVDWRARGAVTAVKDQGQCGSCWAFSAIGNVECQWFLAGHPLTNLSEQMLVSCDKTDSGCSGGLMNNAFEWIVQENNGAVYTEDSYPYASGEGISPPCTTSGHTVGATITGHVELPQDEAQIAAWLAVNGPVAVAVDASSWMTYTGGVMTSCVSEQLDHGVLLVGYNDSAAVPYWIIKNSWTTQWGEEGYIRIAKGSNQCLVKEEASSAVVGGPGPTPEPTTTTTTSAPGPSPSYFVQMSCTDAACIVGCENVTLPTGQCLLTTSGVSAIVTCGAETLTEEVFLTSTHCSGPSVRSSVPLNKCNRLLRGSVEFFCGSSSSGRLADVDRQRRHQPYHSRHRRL
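In this qHTS format, compounds are incubated with 1.5 nM cruzain for 15 min at room temperature before 2 uM Z-FR-AMC is added. Release of AMC is followed at 360/450 nm, and progress is taken as the 60 s fluorescence difference.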
Cruzain inh noDet = blocks cruzain activity in detergent-free assay; P25779; purified cruzain, Z-FR-AMC fluorescence, no detergent; Potency, µM, for inactives: max response, negative = inhibition, most hits filed as inhibitors; 2.3% of 200,000 active; AID 1476;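 note: plate controls were enzyme without inhibitor for no effect and buffer without enzyme for full effect; nearly all actives have a fitted effect of over 40% in size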
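Purified cruzain at 1.5 nM, pre-incubated 15 min with compound at room temperature in 100 mM sodium acetate pH 5.5, 5 mM DTT, 0.00005% Triton X-100. Reaction started with 2 uM Z-FR-AMC; AMC fluorescence increase over 60 s gives rate.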
* marks the source's active call; other numbers are inactive results; ? = inconclusive. Calls come from the whole dose curve; as a rule, active = well fitted curve in the direction sought with a large enough effect; inconclusive = small, poorly fitted or top-dose-only effect, or another doubt; inactive = no such curve, though single readings can be large; an effect the other way counts as inactive or inconclusive. Potency is the fitted concentration of half-maximal effect.

SMILES	Cruzain inh Det	Cruzain inh noDet
Cc1ccc2nc(N3CCN(c4ccccc4)CC3)c3nnnn3c2c1	-0.3%	-1.9%
O=C(NCc1ccccc1F)C1CCN(c2nnc(-n3cccc3)s2)CC1	-3.8%	-17.7%
CCOC(=O)c1cccc(NC(=O)Cn2ncc3c4ccccc4n(Cc4ccccc4)c3c2=O)c1	-2.6%	4.5%
COc1ccccc1CN1CC2(CCN(C(=O)c3cnccn3)CC2)C1	0.8%	-0.8%
Nc1ccc(N=Nc2c(S(=O)(=O)O)cc3ccccc3c2S(=O)(=O)O)cc1	2.7%	2.3%
O=C(O)C(O)(c1ccc(-c2ccccc2)cc1)c1ccc(-c2ccccc2)cc1	-11.5%	10.8%
FC(F)Sc1ccc(NC(=S)NC2CCC(NC(=S)Nc3ccc(SC(F)F)cc3)CC2)cc1 (configuration not stated)	2.3%	15.8µM*
Nc1nc(SCc2ccc(Cl)cc2Cl)nc2nc3c(cc12)CCCC3	14.1µM*	12.6µM*
CCc1ccc(NC(=O)N2CCN(Cc3nc4ccc(C)cc4o3)CC2)cc1	-2.1%	?
COc1cccc(CNC(=O)Cn2c(=O)oc3cc(S(=O)(=O)N4CCCC4)ccc32)c1	-0.6%	13.8%
O=C(NCc1ccccc1Cl)c1cnc(N2CCCCC2)c2ccccc12	-12.5%	4.1%
COc1ccccc1/C=C\C=N\n1c(-c2ccc(Cl)cc2)n[nH]c1=S	0.7%	?
CCOC(=O)c1cc(-c2ccc(C)cc2)n(CCCC(=O)Nc2cc(C)ccc2C)c1	0.1%	-2.9%
CCc1c(C)sc(NC(=O)c2cc(-c3ccc(O)cc3)on2)c1C#N	-1.0%	7.94µM*
CC(NC(=O)CCCn1c(=O)c2cccn2c2cccnc21)c1ccccc1 (configuration not stated)	-2.7%	-1.0%
Cc1ccc(NS(=O)(=O)c2cccc(C(=O)N/N=C/c3c(C)nn(-c4ccccc4)c3N3CCCC3)c2)c(C)c1	-2.1%	31.6µM*
CC1=C(c2ccc(C)cc2)S(=O)(=O)N(Cc2ccc(C(=O)Nc3ccc(C)c(F)c3)cc2)C1=O	-2.0%	20µM*
CC(=O)NCCc1nc2ccccc2n1CCCCOc1ccc(Cl)cc1	-9.9%	?
CCOC(=O)C1=C(C)N=C2c3ccccc3C(=O)C2C1c1ccc(Cl)cc1 (configuration not stated)	-5.4%	-6.8%
NS(=O)(=O)c1cc2c(cc1C(F)(F)F)N[C@H](Cc1ccccc1)NS2(=O)=O	-0.2%	-11.0%
COc1ccc(/C=N/NC(=O)c2cccc(Br)c2)cc1Cn1cc(Cl)cn1	-1.8%	?
COc1ccc2nc(SCC(=O)NC3CCCc4ccccc43)[nH]c2c1 (configuration not stated)	14.1µM*	-27.0%
CC(/C=C/c1ccc(OCc2ccccc2)cc1)=N\O	-2.6%	?
CCSc1nnc(NC(=O)c2csc3c2CCC(C)C3)s1 (configuration not stated)	-1.7%	12.6µM*
CCn1c(CN2CCCCC2)nc2cc(NC(=O)COc3ccc([N+](=O)[O-])cc3)ccc21	-3.3%	-4.6%
SMILES	Cruzain inh Det	Cruzain inh noDet
Cc1ccc(Nc2nc(-c3sc(NC(=O)c4ccc([N+](=O)[O-])cc4)nc3C)cs2)cc1	-0.2%	7.94µM*
CC1CCC2(CC1)NC(=O)N(CC(=O)Nc1nc(-c3ccc(F)cc3)cs1)C2=O (configuration not stated)	6.2%	25.1µM*
COc1ccccc1Cn1c(SCC(=O)C(C)(C)C)nc2ccccc2c1=O	-2.6%	-1.3%
Cc1cc(C)c2c(CC(=O)Nc3cc(C(F)(F)F)ccc3Cl)coc2c1	-1.4%	-5.0%
COc1cccc(-n2c(SCC(=O)Nc3cccc(Cl)c3)nc3c(oc4ccccc43)c2=O)c1	-2.6%	12.6µM*
CCCCn1c2ccc(F)cc2c2nnc(SCCN(CC)CC)nc21	15.8µM*	20µM*
COc1cc(Cl)c(C)cc1NC(=O)c1cc2c(=O)oc3ccccc3c2s1	4.7%	3.3%
COc1ccccc1CNc1ccnc(-c2cccnc2)n1	-4.4%	-1.1%
O=C1N=C(c2ccccc2)S/C1=C\c1cccs1	-22.8%	20µM*
COc1ccc(Nc2ncc(C(=O)N3CCN(Cc4ccccc4)CC3)c3ccccc23)cc1	-0.3%	-0.2%
Cc1cc(C)c(C#N)c(SCc2nnc(-c3ccccc3)o2)n1	-4.8%	4.5%
CC(C)c1ccc(N2C(=O)CSC23C(=O)N(Cc2ccccc2F)c2ccccc23)cc1 (configuration not stated)	2.5%	26.9%
N#CC1=C2SCN(Cc3ccco3)CN2C(=O)CC1c1c(F)cccc1Cl (configuration not stated)	?	20µM*
O=C(NCC(c1ccc2c(c1)OCO2)N1CCOCC1)c1ccccc1F (configuration not stated)	-1.5%	-16.8%
COc1ccc(CNc2oc(-c3ccc(COc4ccc(OC)cc4)o3)nc2C#N)cc1	-3.5%	-22.4%
COc1ccc(Cl)cc1NC(=O)c1cn(C2CCCCC2)c(=O)c2c1c1ccccc1n2C	-1.2%	10µM*
Oc1ccccc1C1=Nc2nc3ccccc3n2C(c2ccccc2)C1 (configuration not stated)	-4.7%	25.1µM*
CCOc1ccc2c(c1)c(=O)c(S(=O)(=O)c1ccccc1)cn2CC(=O)Nc1ccccc1OC	-3.7%	-18.0%
COc1cc(SC#N)ccc1N=Cc1c(C)[nH]n(-c2ccc(Cl)cc2)c1=O	0.1%	20µM*
O=[N+]([O-])c1cccc(-c2ccc(C(=S)N3CCN(c4ccc(F)cc4)CC3)o2)c1	-23.9%	25.1µM*
Cc1cccc2cc(C#N)c(SCC(=O)NNC(=O)Cc3ccccc3)nc12	4.7%	25.1µM*
C=C(C)C(O)/C=C/c1ccc(C(F)(F)F)cc1 (configuration not stated)	1.1%	-5.8%
CCCCNC(=O)CCCN1C(=O)CCn2nc(-c3cccn3C)cc21	-1.0%	1.4%
O=C1CN(C(=O)COC(=O)CNC(=O)c2ccccc2)c2ccccc2N1	?	15.8µM*
COc1cc(C)ccc1OCCSc1nc2ccc(NC(=O)c3ccc(F)cc3)cc2s1	-0.8%	1.9%
SMILES	Cruzain inh Det	Cruzain inh noDet
Nc1ccc([N+](=O)[O-])c(N)c1	-3.9%	-14.1%
CC(=O)Nc1ccc(NC(=O)C(C)OC(=O)/C=C/c2cn(-c3ccccc3)nc2-c2cccnc2)cc1 (configuration not stated)	-8.9%	?
Cc1ccc(NC(=O)CN2CCC(NC(=O)C3CCCCC3)CC2)c(Br)c1	-2.3%	-12.7%
CC(Oc1ccc2c(-c3ccccc3)cc(=O)oc2c1)C(=O)O (configuration not stated)	-0.9%	-4.0%
Cc1ccc(-n2ncc(C(=O)NCCCN3CCN(C)CC3)c2C2CCN(C(=O)OC(C)(C)C)CC2)cc1	0.7%	3.2%
COC(=O)c1c(NC(=O)/C=C/C(=O)O)sc(Cc2ccccc2)c1C	-9.6%	13.1%
O=c1/c(=C\c2ccc(O)cc2)sc2n1C(c1ccccc1)C(c1ccccc1)=NN=2 (configuration not stated)	-2.8%	25.1µM*
O=C(Cn1c(=O)n(Cc2ccc(C(=O)NCc3ccccc3Cl)cc2)c(=O)c2ccccc21)Nc1ccc(F)cc1	-1.7%	12.6µM*
O=C(Nc1cccc(S(=O)(=O)Nc2ccccc2Cl)c1)c1ccc(N2CCCC2)c([N+](=O)[O-])c1	-1.1%	10µM*
Cc1nc(N2CCN(Cc3nc4ccccc4[nH]3)CC2)c2oc3ccccc3c2n1	-5.9%	?
COc1cc2[nH]c(=O)n(CCCC(=O)N(C)Cc3ccccc3)c(=O)c2cc1OC	-2.2%	-4.2%
Cc1cnc(CNc2ncncc2-c2cccnc2)cn1	0.3%	9.0%
CC(=O)c1ccc(-c2nc3ccccc3n2C)o1	-27.4%	15.8µM*
COc1ccc(-c2onc(C)c2C)cc1S(=O)(=O)N(C)Cc1ccco1	-3.0%	1.3%
COC(=O)c1ccccc1NC(=O)C1CCCN(c2nnc(C)c3c(C)n(-c4ccccc4)nc23)C1 (configuration not stated)	-1.1%	8.5%
CCCn1c(C)cc(C(=O)CSc2nc3ccccc3c(=O)n2Cc2ccco2)c1C	-4.4%	-21.2%
CCC(=O)Nc1nnc(SCC(=O)N2c3ccccc3CC2C)s1 (configuration not stated)	3.55µM*	12.6µM*
